Source: PubChem
hcDAF-12 act: H. contortus DAF-12 activation, primary screen; 370,000 tested, 1.4% active; activation, % at 6.8 µM; AID 652067; HEK293 hcDAF-12 lit1-tk-luc reporter, luminescence; 0% DMSO, 100% Δ7-dafachronic acid;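 active = activation above the mean of all tested compounds plus 3 SD, cut at about 5.5% in these data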;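 also: 100% = response to 3 µM Δ7-dafachronic acid high control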
ssDAF12 agonist: S. stercoralis DAF-12 activation, primary screen. activation, % at 6.8 µM. 370,000 tested, 1% active. HEK293 ssDAF-12/GRIP1 lit1-tk-luc reporter, luminescence; % of 3 µM dafachronic acid response. AID 652126;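 active = activation above the mean over all tested compounds plus 3 SD, cut at about 0.9% in these data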;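 also: 0% = DMSO-only wells and 100% = 3 µM delta7-dafachronic acid wells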
DAX1 inh-1: blocks DAX1 repression of SF-1 activated StAR promoter; HEK293T StAR-luciferase reporter, SF-1/DAX-1 repression relief; inhibition, % at 6.8 µM; 370,000 tested, 1.1% active; AID 652010;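 active = inhibition above the mean over all tested compounds plus 3 SD, cut at about 3.6% in these data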;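 also: 0% = DAX-1 cells with DMSO and 100% = cells lacking DAX-1 with DMSO; higher inhibition means more luminescence from relief of DAX-1 repression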
PolyA inhibitor: inhibitors of polyadenylation in S. cerevisiae; AID 1875; S. cerevisiae SKY197-pL101 polyadenylation reporter, beta-gal luminescence; efflux-impaired pdr1/pdr3 knockout yeast; score 100 = 6 SD above DMSO; activity score, % at 12 µM; 300,000 tested, 0.02% active;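 active = lowest replicate activity score at least 50, where 100 means six control SD above control mean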;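 also: yeast exposed to compound for 9 h at 30 °C; higher score means more reporter readthrough which indicates perturbed polyadenylation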
DAX1 inh-2: inhibitors of human orphan nuclear receptor DAX1 (NR0B1) | inhibition, % at 6.75 µM | P51843 | 340,000 tested, 0.99% active | HEK293 Gal4-DAX1 luciferase reporter, luminescence | AID 504766;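 active = inhibition above the mean over all tested compounds plus 3 SD, cut at about 4.2% in these data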;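 also: 0% = DAX1-transfected cells with DMSO and 100% = empty-vector control cells with DMSO; inhibition shows as a rise in luminescence from relieved DAX1 repression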
hgDAF12 agonist: hgDAF-12 agonism, primary luciferase screen; activation, % at 6.8 µM; 370,000 tested, 1.8% active; HEK293 GAL4-hgDAF12 UAS-luciferase reporter, agonist luminescence; normalized to butyrate control;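 active = activation above a cutoff set at the mean of all screened compounds plus 3 SD, cut at about 10% in these data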;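 also: 0% = DMSO wells and 100% = sodium butyrate wells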
DAX1 inh confirm: confirmation of human DAX1 (NR0B1) inhibitors | shares compounds with DAX1 inh-1 | HEK293T StAR-promoter luciferase reporter, SF-1/DAX-1 repression | inhibition, % at 6.8 µM | 2,400 tested, 87% active | AID 652134;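 active = inhibition above the average of every tested compound plus 3 SD, cut at about 3.8% in these data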;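 also: 0% = DAX-1 cells with DMSO and 100% = no DAX-1 control cells with DMSO; active compounds raise luminescence by relieving repression of the StAR reporter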
Target sequence (P51843 whole entry, looked up): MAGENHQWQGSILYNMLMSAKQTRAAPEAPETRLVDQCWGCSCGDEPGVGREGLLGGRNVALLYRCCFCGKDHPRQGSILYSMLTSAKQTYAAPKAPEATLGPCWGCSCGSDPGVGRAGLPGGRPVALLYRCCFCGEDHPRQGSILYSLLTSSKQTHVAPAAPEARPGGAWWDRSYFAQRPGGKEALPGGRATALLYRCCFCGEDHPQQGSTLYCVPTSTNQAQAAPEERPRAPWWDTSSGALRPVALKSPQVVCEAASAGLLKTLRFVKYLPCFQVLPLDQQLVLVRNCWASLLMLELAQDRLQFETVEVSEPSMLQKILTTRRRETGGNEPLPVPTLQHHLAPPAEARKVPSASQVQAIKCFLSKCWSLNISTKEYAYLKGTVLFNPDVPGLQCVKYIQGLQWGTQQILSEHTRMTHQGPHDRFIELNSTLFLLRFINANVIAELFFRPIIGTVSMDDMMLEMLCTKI
SF1 AF2mut Luc: counter-screen for DAX1 inhibitors: nonselective inhibitors with SF-1 AF2 mutant. inhibition, % at 6.8 µM. 2,400 tested, 78% active. shares compounds with DAX1 inh-1. HEK293 StAR-luciferase, luminescence;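 active = inhibition above the mean of all tested compounds plus 3 SD, cut at about 3% in these data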;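 also: 0% = DAX-1 transfected cells with DMSO and 100% = cells without DAX-1 with DMSO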
LXR ag: activates human LXR-beta, counter-screen for hcDAF-12 agonists; 3,400 tested, under 10 active; activation, % at 6.8 µM; HEK293 Gal4-LXR tk-luc reporter, luminescence, 24 h; normalized: DMSO 0%, positive control 100%; shares compounds with hcDAF-12 act;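 active = mean percent activation of the reporter above a cutoff set as the average over tested compounds plus their standard deviation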
hcDAF12 ag: hcDAF-12 agonism, confirmation assay; shares compounds with hcDAF-12 act; HEK293 hcDAF-12 lit1-tk-luc reporter, luminescence; % of Δ7-dafachronic acid response; activation, % at 6.8 µM; 3,400 tested, 61% active; AID 743032;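 active = mean activation across triplicate tests above the threshold derived from the earlier primary screen, cut at about 5.5% in these data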;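 also: 0% = DMSO only wells and 100% = 3 µM Δ7-dafachronic acid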
The depositor's hits bear a star; . = no result shown. This is a sample that favours compounds with a hit; in the whole collection about 4.1% have one here.

SMILES	hcDAF-12 act	ssDAF12 agonist	DAX1 inh-1	PolyA inhibitor	DAX1 inh-2	hgDAF12 agonist	DAX1 inh confirm	SF1 AF2mut Luc	LXR ag	hcDAF12 ag
C[C@H]1[C@@H](OC(=O)NCc2ccccc2Cl)CC[C@@]23CCCN2C(=O)CCC[C@@H]13	-1	-2	.	.	.	2	.	.	.	.
COc1ccc(NC(=O)c2nc3ccccc3s2)cc1	17*	2.5*	5.0*	-5	-1	10	13*	8.2*	2	15*
c1ccc(Nc2nnc(-c3ccc4c(c3)OCO4)o2)cc1	7.7*	1.2*	5.1*	.	.	9	6.6*	1	1	3
O=C(Nc1ccc(C(F)(F)F)cc1)OC1CC2CC1[C@H]1CCCCN1[C@H]2Cc1ccccc1 (stereo not given in full)	-1	1	-1	.	.	0	.	.	.	.
O=C(N/N=C/c1ccccc1Cl)c1n[nH]c2c1CCCC2	6.6*	1	5.1*	-3	-1	16*	1	-2	1	4
Cc1c(Cl)cnc(NC(=O)COC(=O)CCS(=O)(=O)c2ccccc2)c1Cl	1	-1	-1	2	0	0	.	.	.	.
O=C(Nc1ccccc1)Nc1ccc(C(=O)N2CCCC2)cc1	8.8*	0	4.9*	30	-1	17*	13*	7.5*	1	6.9*
Cc1ccc(OCc2cc(C(=O)N3CCN(C)C[C@@H]3c3ccccc3)no2)cc1C	4	0	3	0	1	5	.	.	.	.
Cc1ccc(S(=O)(=O)Nc2ccc(S(=O)(=O)Nc3cc(C)nc(C)n3)cc2)cc1	2	-1	2	.	1	3	.	.	.	.
CC(C)Oc1cccc(C(=O)Nc2ccc(Br)cc2F)c1	7.4*	0	6.6*	13	4.7*	17*	15*	8.4*	1	4
Cc1ccc2nc(-c3ccccn3)c(Nc3ccccc3C)n2c1	-3	-1	0	-1	1	-6	.	.	.	.
CCCCOC(=O)Nc1ccc(C(C)C)cc1	2	0	2	-12	0	5	.	.	.	.
CC1(O)C(c2ccccc2)=Nc2ccccc21 (stereo not given)	9.9*	0	5.3*	.	4.5*	11*	13*	7.6*	1	6.5*
CCC(CC)C(=O)Nc1cccc(/C(C)=N\NC(=O)c2ccc(C)s2)c1	0	-1	0	4	1	2	.	.	.	.
COc1ccc(C(=O)Nc2nnc(-c3ccco3)s2)cc1	7.7*	1.1*	6.9*	-1	-2	9	9.0*	1	1	7.2*
CCOc1ccc(NC(=O)c2cc3ccccc3cc2OC)cc1	7.0*	0	0	-4	6.3*	8	.	.	1	6.1*
CC(C)c1ccc(NC(=O)OC2CCC23CCC(c2ccccc2)CC3)cc1 (stereo not given)	-1	0	.	.	.	3	.	.	.	.
COc1ccc(C2=Nc3ccccc3N(C(=O)Cc3cc(OC)cc(OC)c3)C2C(=O)NC(C)C)cc1 (stereo not given)	6.7*	0.9*	6.0*	.	.	12*	9.8*	6.4*	1	5.7*
Cc1oc2c(C)c3oc(=O)c(CCC(=O)NCCN4CCOCC4)c(C)c3cc2c1C	1	-1	1	4	3	-5	.	.	.	.
Fc1ccc2nc3[nH]c4ccccc4c3nc2c1	9.0*	1	4.8*	-2	3	12*	14*	8.5*	2	11*
Brc1ccc(-c2csc(N/N=C/c3ccco3)n2)cc1	-3	-1	0	-29	2	3	.	.	.	.
COc1ccc(-c2nnc(SCc3cccc(C)c3)n2N)cc1	-1	-1	1	9	0	-2	.	.	.	.
Cc1ccnc(NC(=O)/C=C/c2ccccc2Cl)c1	8.9*	1.4*	5.3*	-3	-3	13*	8.6*	4.7*	2	9.3*
CC(C)(C)NC(=O)C(c1cc2ccccc2o1)n1c(-c2ccc(-c3ccccc3)cc2)nc2ccccc21 (stereo not given)	21*	4.8*	10*	.	.	25*	13*	9.6*	2	25*
CNc1ccc(C=C2C=Cc3ccccc32)cc1	9.1*	1	7.3*	.	4.7*	15*	17*	7.2*	2	11*
SMILES	hcDAF-12 act	ssDAF12 agonist	DAX1 inh-1	PolyA inhibitor	DAX1 inh-2	hgDAF12 agonist	DAX1 inh confirm	SF1 AF2mut Luc	LXR ag	hcDAF12 ag
CSc1ccc(/C=C/c2ccc3cccc(O)c3n2)cc1	22*	3.2*	5.0*	-30	0	34*	16*	7.1*	2	11*
O=C(COC(=O)CNC(=O)c1ccc(Br)o1)Nc1ccc2c(c1)OCCO2	0	-1	0	0	0	-3	.	.	.	.
CCOC(=O)CNC(=O)CSc1nnc(-c2ccccc2)n1CC	-1	-1	0	.	.	2	.	.	.	.
Cc1ccnc(NC(=O)c2sc3ccccc3c2Cl)c1	8.7*	0	8.0*	15	1	16*	6.9*	2	1	10*
COC(=O)CSc1nnc(-c2ccc(NS(=O)(=O)c3ccc(C(C)(C)C)cc3)cc2)o1	4	0	0	.	.	0	.	.	.	.
O=c1c2c(nc3cc(-c4ccc(F)cc4)[nH]n13)CCCC2	6.9*	1	5.4*	-3	-1	10	11*	3.4*	1	5
COc1ccc(NC(=O)c2cc3ccccn3n2)cc1	9.2*	0	7.9*	-12	1	9	15*	5.8*	1	5.8*
Cc1csc(NC(=O)c2cncc(Br)c2)n1	6.8*	0	5.2*	-20	0	11*	13*	7.8*	1	4
CC(C)Cc1cc(C(=O)Nc2ccc3c(c2)OCO3)no1	7.5*	1.5*	7.3*	-5	2	13*	14*	7.2*	1	4
COc1c(O)cc2oc(-c3ccc(O)cc3)cc(=O)c2c1O	9.6*	0	5.2*	19	0	11*	10*	2	2	6.8*
